A short description of experiment [1]: ATG_GAL4_TRANS: Attagene TRANS-FACTORIAL HepG2 Assay for GAL4 (Internal Marker) (AID 2282976; active = hit-call score of the fitted dose curve at least 0.9, where 1 is the maximum). The conditions noted are these: HepG2 Attagene TRANS GAL4 internal marker reporter. The method in brief: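 Fluorescence from capillary electrophoresis of labelled RT-PCR products quantifies reporter mRNA induction after 24 h dosing of HepG2 cells carrying transfected GAL4-UAS reporter transcription units. Vehicle DMSO serves as baseline.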

The target of experiment [2] is Glucocorticoid receptor (Homo sapiens) (UniProt P04150). The experiment in a line: ATG_GR_TRANS: Attagene TRANS-FACTORIAL HepG2 Assay for human Glucocorticoid Receptor (GR) (AID 2282978; active = hit-call score of the fitted dose curve at least 0.9, where 1 is the maximum;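 note: activators score as hits since higher reporter transcript over DMSO is fitted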). As to conditions: HepG2 Attagene TRANS GR reporter, mRNA transcription. The method in brief: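 Multiplexed TRANS reporter system, HepG2; 24 h exposure; RNA → oligo(dT) RT → reporter-specific PCR → 6-FAM primer extension → HpaI cut → CE fluorescence. Gain-of-signal vs DMSO.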
Chain of Glucocorticoid receptor (Homo sapiens) (P04150 whole entry, looked up): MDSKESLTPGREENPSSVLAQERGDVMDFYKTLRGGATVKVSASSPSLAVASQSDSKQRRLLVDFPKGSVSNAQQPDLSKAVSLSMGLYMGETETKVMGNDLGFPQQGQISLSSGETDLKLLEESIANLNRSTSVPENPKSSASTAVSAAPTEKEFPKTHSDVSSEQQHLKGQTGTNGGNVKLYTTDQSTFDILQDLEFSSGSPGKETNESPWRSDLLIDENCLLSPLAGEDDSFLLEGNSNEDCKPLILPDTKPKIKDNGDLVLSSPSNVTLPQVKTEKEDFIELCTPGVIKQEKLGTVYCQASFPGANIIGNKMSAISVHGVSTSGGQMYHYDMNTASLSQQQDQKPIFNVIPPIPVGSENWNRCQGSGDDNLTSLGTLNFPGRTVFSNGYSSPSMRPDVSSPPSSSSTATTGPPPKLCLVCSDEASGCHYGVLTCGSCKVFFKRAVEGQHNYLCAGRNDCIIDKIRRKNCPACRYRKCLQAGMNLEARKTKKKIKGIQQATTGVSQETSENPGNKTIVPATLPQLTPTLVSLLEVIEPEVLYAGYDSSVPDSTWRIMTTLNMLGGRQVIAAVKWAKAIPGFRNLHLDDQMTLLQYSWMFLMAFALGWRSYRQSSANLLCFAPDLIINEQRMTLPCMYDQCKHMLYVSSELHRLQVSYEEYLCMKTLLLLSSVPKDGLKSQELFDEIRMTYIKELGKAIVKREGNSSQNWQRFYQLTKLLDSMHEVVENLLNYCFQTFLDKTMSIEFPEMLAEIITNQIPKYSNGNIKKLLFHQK

Experiment [3] is described as follows: ATG_M_06_TRANS: Attagene TRANS-FACTORIAL HepG2 Assay for M06 Transcription Factor (Internal Marker) (AID 2282983; active = hit-call score of the fitted dose curve at least 0.9, where 1 is the maximum). As to conditions: HepG2 Attagene TRANS M06 internal marker reporter. The procedure, abridged:
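Human liver HepG2 cells bearing transiently transfected chimeric NR-GAL4 reporter units were treated with chemicals for 24 h. Total RNA was reverse-transcribed, reporter sequences amplified and labelled, then quantified by capillary electrophoresis. Activity was fitted upward relative to DMSO.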

A short description of experiment [4]: ATG_M_32_TRANS: Attagene TRANS-FACTORIAL HepG2 Assay for M32 Transcription Factor (Internal Marker) (AID 2282984; active = hit-call score of the fitted dose curve at least 0.9, where 1 is the maximum;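 note: transcript level of a background control reporter unit measured by RT-PCR and capillary electrophoresis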). The conditions noted are these: HepG2 Attagene TRANS M32 internal marker reporter. The method in brief:
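Cell-based TRANS-format assay in HepG2: exogenous chimeric GAL4 reporter units transiently expressed, compounds applied 24 h. Reporter mRNA detected by RT-PCR plus capillary electrophoresis; this readout is an internal background marker.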

Experiment [5] has as its target Nuclear receptor subfamily 4 group A member 2 (Homo sapiens) (UniProt P43354). In words: ATG_NURR1_TRANS: Attagene TRANS-FACTORIAL HepG2 Assay for human Nuclear Receptor Related Protein 1 (NURR1) (AID 2282985; active = hit-call score of the fitted dose curve at least 0.9, where 1 is the maximum). As to conditions: HepG2 Attagene TRANS reporter, mRNA readout. The method in brief:
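Measures transcriptional activation by an exogenous NR-Gal4 chimera in transfected HepG2 liver cells. After 24 h, reporter RNA is reverse-transcribed, amplified and resolved by capillary electrophoresis; DMSO defines baseline.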

Experiment [6] has as its target Transcriptional activator Myb (Homo sapiens) (UniProt P10242). In words: ATG_Myb_CIS: Attagene CIS-FACTORIAL HepG2 Assay for human Myeloblastosis (Myb) Proto-Oncogene Transcription Factor (AID 2282986). As to conditions: HepG2 Attagene CIS-FACTORIAL Myb reporter transcription; actives raise or lower the signal. The procedure, abridged:
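Endogenous transcription factor activity at a Myb-responsive cis element is reported in human liver HepG2 cells after 24 h chemical treatment. Reporter mRNA is detected by RT-PCR and capillary electrophoresis fluorescence, with DMSO as baseline.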

Experiment [7] has as its target Nuclear respiratory factor 1 (Homo sapiens) (UniProt Q16656). The experiment in a line: ATG_NRF1_CIS: Attagene CIS-FACTORIAL HepG2 Assay for human Nuclear Respiratory Factor 1 (NRF1) Orphan Gene (AID 2282987). The conditions noted are these: HepG2 NRF1 cis-element reporter, Attagene multiplex; actives raise or lower the signal. The procedure, abridged: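 Human hepatoma HepG2 cells carrying transfected promoter-regulated reporter units were incubated with test chemicals for 24 h. Reporter transcripts were measured by RT-PCR plus capillary electrophoresis, and endpoints derived by bidirectional fitting with DMSO as baseline.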

Experiment [8] is described as follows: ATG_NFI_CIS: Attagene CIS-FACTORIAL HepG2 Assay for human Nuclear Factor I (NFI) (AID 2282989). As to conditions: HepG2 cis-regulatory reporter, NFI response element transcription; actives raise or lower the signal. The method in brief: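 Reporter transcripts were measured by RT-PCR with fluorescent primer extension and capillary electrophoresis 24 h post-treatment. HepG2 cells carried transiently transfected cis-regulated reporter constructs reporting endogenous factor activity; gain or loss fitted against DMSO baseline.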

In experiment [9] the target is Myc proto-oncogene protein (Homo sapiens) (UniProt P01106). The experiment in a line: ATG_Myc_CIS: Attagene CIS-FACTORIAL HepG2 Assay for human Myelocytomatosis (Myc) Proto-Oncogene Transcription Factor (AID 2282990). The conditions noted are these: HepG2, Attagene cis-reporter transcription factor activity; actives raise or lower the signal. The method in brief:
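HepG2, transient MRTU transfection (cis promoters, endogenous TFs); 24 h dosing; TriZol RNA → oligo(dT) RT → PCR → 6-FAM primer extension → HpaI cut → CE. Bidirectional fit vs DMSO.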

Experiment [10] can be described thus: ATG_NRF2_ARE_CIS: Attagene CIS-FACTORIAL HepG2 Assay for human Nuclear Factor Erythroid 2 Related Factor 2 (NFR2) response to Antioxidant Response Elements (ARE) (AID 2282992).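 For AC50: reporter mRNA level measured by RT-PCR and capillary electrophoresis fluorescence.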 As to conditions: HepG2 Attagene ARE/NRF2 reporter, transcription factor activity; actives raise or lower the signal. The procedure, abridged: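 Readout: reporter mRNA quantified by RT-PCR plus FAM-labelled primer extension, HpaI digestion and capillary electrophoresis, 24 h after dosing transfected HepG2 cells. Gain or loss of signal is fitted bidirectionally against DMSO baseline.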

Experiment [11] in a line: ATG_Oct_MLP_CIS: Attagene CIS-FACTORIAL HepG2 Assay for human Octamer-Binding Transcription Factor (Oct) (AID 2282993). As to conditions: HepG2 Attagene cis-factorial Oct reporter, mRNA; actives raise or lower the signal. The procedure, abridged: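 Readout is reporter transcript level from RT-PCR with fluorescent primer extension and capillary electrophoresis, fitted in both directions against DMSO. Transfected HepG2 reporter units report endogenous factor activity after 24 h dosing.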

In experiment [12] the target is Cellular tumor antigen p53 (Homo sapiens) (UniProt P04637). In words: ATG_p53_CIS: Attagene CIS-FACTORIAL HepG2 Assay for human p53 Transcription Factor (AID 2282994). As to conditions: HepG2 p53 cis-element reporter, Attagene mRNA; actives raise or lower the signal. The method in brief: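 Read-out: reporter mRNA by RT-PCR plus capillary electrophoresis with fluorescence detection. Human HepG2 liver cells carried transfected multi-reporter cis-element constructs, dosed 24 h. Gain or loss of signal fitted bidirectionally against DMSO control.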
Chain of Cellular tumor antigen p53 (Homo sapiens) (P04637 whole entry, looked up): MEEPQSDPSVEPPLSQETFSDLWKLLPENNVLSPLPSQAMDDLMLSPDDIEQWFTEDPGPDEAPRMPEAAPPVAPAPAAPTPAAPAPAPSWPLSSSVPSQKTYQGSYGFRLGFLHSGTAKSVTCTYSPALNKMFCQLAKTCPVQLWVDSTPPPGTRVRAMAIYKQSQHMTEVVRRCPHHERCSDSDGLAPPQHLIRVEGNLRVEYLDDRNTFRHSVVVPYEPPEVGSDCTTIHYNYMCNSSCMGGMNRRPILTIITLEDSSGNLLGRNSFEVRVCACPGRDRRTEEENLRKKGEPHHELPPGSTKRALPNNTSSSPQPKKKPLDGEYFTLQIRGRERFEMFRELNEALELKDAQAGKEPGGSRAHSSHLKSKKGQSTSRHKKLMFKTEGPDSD

The nature of experiment [13]: BSK_3C_TissueFactor: BioMAP Diversity Plus: 3C Assay for Tissue Factor Biomarker Activity (AID 2282997). The conditions noted are these: BioMAP 3C HUVEC, tissue factor biomarker readout; actives raise or lower the signal. The procedure, abridged: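 Cells used were primary human umbilical vein endothelial cells. They were dosed with chemical, and after 24 h Tissue Factor was quantified by ELISA. Curves were fitted bidirectionally with DMSO as baseline.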

Experiment [14] is described as follows: BSK_3C_uPAR: BioMAP Diversity Plus: 3C Assay for Urokinase-type plasminogen activator receptor (uPAR) Biomarker Activity (AID 2282998). The conditions noted are these: BioMAP 3C HUVEC, uPAR biomarker ELISA; actives raise or lower the signal. The procedure, abridged:
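Cell-surface uPAR on HUVEC (3C system) read by ELISA at 24 h post-treatment, with DMSO as baseline and fitting in both directions. Parallel cultures stained with SRB to flag overt cytotoxicity.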
For orientation: An ELISA detects its analyte on a solid surface through an enzyme-linked reagent.

A short description of experiment [15]: BSK_3C_VCAM1: BioMAP Diversity Plus: 3C Assay for Vascular cell adhesion molecule 1 (VCAM1) Biomarker Activity (AID 2282999). The conditions noted are these: BioMAP 3C HUVEC, VCAM1 ELISA, cytokine-stimulated; actives raise or lower the signal. The procedure, abridged: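 Activity fitted in both directions relative to DMSO, with ELISA measurement of the surface marker on primary HUVEC (3C) at 24 h post-treatment; parallel SRB staining (0.1% SRB, TCA-fixed, 560 nm) flagged overt cytotoxicity.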

For experiment [16], the target named is Oxysterols receptor LXR-alpha (Homo sapiens) (UniProt Q13133). The experiment in a line: ATG_LXRa_TRANS: Attagene TRANS-FACTORIAL HepG2 Assay for human Liver X Receptor alpha (LXRa) (AID 2282980; active = hit-call score of the fitted dose curve at least 0.9, where 1 is the maximum). The conditions noted are these: HepG2 Attagene TRANS reporter, LXRa transactivation. The method in brief: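 Transient HepG2 transfectants, 24 h dosing, RT-PCR/CE mRNA reporter quantitation; gain-of-signal vs DMSO.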
Chain of Oxysterols receptor LXR-alpha (Homo sapiens) (Q13133 whole entry, looked up): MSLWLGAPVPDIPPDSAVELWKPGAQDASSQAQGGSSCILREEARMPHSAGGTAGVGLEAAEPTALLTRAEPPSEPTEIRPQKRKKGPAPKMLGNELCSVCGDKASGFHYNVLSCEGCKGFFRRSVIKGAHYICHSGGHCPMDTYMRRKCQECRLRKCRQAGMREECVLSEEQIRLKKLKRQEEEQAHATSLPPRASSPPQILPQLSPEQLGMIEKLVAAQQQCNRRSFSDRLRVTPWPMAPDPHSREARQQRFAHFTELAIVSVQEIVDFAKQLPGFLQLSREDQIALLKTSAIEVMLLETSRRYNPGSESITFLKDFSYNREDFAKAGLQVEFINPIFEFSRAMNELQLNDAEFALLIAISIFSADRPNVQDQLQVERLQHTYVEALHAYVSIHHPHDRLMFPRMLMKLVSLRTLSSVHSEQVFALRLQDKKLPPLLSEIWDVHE

Experiment [17] addresses Oxysterols receptor LXR-beta (Homo sapiens) (UniProt P55055). In words: ATG_LXRb_TRANS: Attagene TRANS-FACTORIAL HepG2 Assay for human Liver X Receptor beta (LXRb) (AID 2282981; active = hit-call score of the fitted dose curve at least 0.9, where 1 is the maximum). The conditions noted are these: HepG2 Attagene TRANS GAL4-LXRb reporter, mRNA. The method in brief:
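After 24 h of chemical treatment, transfected HepG2 cells yield total RNA; reporter cDNA is PCR-amplified, FAM-labelled, HpaI-cut and run on capillary electrophoresis. Signal reflects chimeric LXRb-Gal4 activity on GAL4-UAS reporters.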

Experiment [18] has as its target Estrogen-related receptor gamma (Homo sapiens) (UniProt P62508). The experiment in a line: ATG_ERRg_TRANS: Attagene TRANS-FACTORIAL HepG2 Assay for human Estrogen-Related Receptor gamma (ERRg) (AID 2282977; active = hit-call score of the fitted dose curve at least 0.9, where 1 is the maximum;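 note: hits increase reporter signal over DMSO so potencies reflect activators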). The conditions noted are these: HepG2 Attagene TRANS reporter, ERRg transactivation. The method in brief:
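Exogenous NR-Gal4 chimera activity was assessed in HepG2 cells bearing transfected GAL4-UAS reporters. After 24 h dosing, total RNA underwent RT-PCR, fluorescent primer extension and HpaI digestion before capillary electrophoresis, with gain of signal scored against DMSO.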

Experiment [19] concerns the target Bile acid receptor (Homo sapiens) (UniProt Q96RI1). The experiment in a line: ATG_FXR_TRANS: Attagene TRANS-FACTORIAL HepG2 Assay for Farnesoid X Receptor (FXR) (AID 2282979; active = hit-call score of the fitted dose curve at least 0.9, where 1 is the maximum;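 note: hits raise reporter mRNA above DMSO so AC50 marks FXR activation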). The conditions noted are these: HepG2 Attagene TRANS FXR-GAL4 reporter transcription. The method in brief:
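Chimeric FXR-GAL4 activity in transiently transfected human HepG2 liver cells is scored as induction of reporter mRNA after 24 h of dosing. Detection uses RT-PCR with fluorescent labelling and capillary electrophoresis, with DMSO serving as baseline.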

The nature of experiment [20]: ATG_NF_kB_CIS: Attagene CIS-FACTORIAL HepG2 Assay for human Nuclear Factor Kappa B (NF-kB) (AID 2282991). As to conditions: HepG2 Attagene cis-factorial NF-kB reporter mRNA; actives raise or lower the signal. The method in brief:
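Multiplexed cis-reporter assay in transiently transfected HepG2. 24 h treatment; RNA isolated, RT-PCR, labelled fragments resolved by CE. DMSO baseline.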

Each structure is given as a SMILES string. Results filed as inconclusive are left out. Some structures have more than one record in an assay (separate samples or runs), and their calls can disagree. The source made the active and inactive calls. Rule for the calls, unless noted: active = hit-call score of the fitted dose curve at least 0.9, where 1 is the maximum; inactive = score below 0.9.

Outcome and AC50 data for seven compounds are collected here from PubChem BioAssay (EPA / NIEHS).

Chain of Nuclear receptor subfamily 4 group A member 2 (Homo sapiens) (P43354 whole entry, looked up, the tested form may be a part): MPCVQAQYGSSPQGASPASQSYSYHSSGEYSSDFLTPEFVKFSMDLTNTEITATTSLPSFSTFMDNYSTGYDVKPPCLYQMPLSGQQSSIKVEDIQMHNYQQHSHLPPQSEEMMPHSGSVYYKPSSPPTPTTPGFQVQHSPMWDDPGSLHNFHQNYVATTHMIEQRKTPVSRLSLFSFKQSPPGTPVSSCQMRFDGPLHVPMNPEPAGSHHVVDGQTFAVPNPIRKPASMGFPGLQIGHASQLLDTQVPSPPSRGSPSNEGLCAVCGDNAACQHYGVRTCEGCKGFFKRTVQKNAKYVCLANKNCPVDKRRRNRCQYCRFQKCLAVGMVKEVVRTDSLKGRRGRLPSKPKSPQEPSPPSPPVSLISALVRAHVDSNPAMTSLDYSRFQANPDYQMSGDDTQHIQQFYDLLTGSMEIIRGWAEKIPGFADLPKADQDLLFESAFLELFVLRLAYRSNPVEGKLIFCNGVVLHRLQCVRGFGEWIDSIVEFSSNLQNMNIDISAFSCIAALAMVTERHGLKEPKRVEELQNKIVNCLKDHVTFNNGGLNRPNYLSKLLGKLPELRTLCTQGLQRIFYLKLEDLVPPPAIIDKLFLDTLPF
Chain of Nuclear respiratory factor 1 (Homo sapiens) (Q16656 whole entry, looked up): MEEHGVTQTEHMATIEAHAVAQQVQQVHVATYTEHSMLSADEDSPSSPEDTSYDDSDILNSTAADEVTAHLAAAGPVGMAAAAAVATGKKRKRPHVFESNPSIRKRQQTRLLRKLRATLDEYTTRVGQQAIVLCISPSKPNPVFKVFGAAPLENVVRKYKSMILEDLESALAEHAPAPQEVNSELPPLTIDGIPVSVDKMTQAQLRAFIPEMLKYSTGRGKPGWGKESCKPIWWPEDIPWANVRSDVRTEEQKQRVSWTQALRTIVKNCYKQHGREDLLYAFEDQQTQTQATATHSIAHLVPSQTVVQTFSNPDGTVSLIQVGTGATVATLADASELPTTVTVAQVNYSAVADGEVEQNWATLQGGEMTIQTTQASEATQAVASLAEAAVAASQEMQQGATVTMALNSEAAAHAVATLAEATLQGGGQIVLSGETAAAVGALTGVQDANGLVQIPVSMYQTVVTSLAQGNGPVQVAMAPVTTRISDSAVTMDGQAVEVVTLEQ
Chain of Oxysterols receptor LXR-beta (Homo sapiens) (P55055 whole entry, looked up, the tested form may be a part): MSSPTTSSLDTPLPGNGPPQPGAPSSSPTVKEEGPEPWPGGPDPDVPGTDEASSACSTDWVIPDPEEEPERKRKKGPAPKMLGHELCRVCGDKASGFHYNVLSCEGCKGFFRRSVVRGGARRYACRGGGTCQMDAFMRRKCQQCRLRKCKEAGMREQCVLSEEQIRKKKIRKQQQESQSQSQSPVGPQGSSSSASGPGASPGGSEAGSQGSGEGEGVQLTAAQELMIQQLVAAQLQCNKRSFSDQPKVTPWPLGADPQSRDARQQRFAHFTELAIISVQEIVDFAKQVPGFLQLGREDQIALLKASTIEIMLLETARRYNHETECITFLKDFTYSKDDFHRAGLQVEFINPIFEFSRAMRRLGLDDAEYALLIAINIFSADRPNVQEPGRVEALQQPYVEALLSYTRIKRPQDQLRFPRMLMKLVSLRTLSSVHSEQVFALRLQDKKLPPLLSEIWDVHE
Chain of Transcriptional activator Myb (Homo sapiens) (P10242 whole entry, looked up): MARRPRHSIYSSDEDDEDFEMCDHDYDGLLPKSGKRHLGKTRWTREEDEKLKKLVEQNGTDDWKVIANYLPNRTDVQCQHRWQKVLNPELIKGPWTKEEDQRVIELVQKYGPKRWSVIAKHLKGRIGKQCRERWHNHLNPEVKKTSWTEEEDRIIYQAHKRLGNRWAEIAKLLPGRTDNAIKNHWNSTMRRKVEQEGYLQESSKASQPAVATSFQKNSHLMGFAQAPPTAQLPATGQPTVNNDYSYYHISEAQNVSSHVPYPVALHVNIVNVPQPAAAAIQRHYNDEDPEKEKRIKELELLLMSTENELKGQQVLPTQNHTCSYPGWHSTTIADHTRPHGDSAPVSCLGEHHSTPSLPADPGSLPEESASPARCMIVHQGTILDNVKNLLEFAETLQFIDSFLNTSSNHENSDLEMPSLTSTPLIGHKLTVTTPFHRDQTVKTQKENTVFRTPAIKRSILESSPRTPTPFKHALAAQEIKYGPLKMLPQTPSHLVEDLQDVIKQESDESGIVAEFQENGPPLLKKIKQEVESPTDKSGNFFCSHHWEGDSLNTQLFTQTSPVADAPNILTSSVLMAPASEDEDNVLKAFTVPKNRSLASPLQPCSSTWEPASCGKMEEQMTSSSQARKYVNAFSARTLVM
Chain of Myc proto-oncogene protein (Homo sapiens) (P01106 whole entry, looked up): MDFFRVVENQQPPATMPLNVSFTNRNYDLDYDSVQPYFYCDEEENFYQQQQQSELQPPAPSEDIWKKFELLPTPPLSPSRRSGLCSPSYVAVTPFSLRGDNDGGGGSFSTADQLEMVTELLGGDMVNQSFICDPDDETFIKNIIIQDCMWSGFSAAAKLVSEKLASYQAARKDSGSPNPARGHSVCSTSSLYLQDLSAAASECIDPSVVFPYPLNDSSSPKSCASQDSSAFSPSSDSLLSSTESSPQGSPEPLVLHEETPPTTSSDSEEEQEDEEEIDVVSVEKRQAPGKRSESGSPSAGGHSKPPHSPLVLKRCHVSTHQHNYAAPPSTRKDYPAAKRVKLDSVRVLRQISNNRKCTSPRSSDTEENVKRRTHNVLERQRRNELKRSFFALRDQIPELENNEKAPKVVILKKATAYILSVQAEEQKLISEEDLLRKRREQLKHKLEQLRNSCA
Chain of Bile acid receptor (Homo sapiens) (Q96RI1 whole entry, looked up, the tested form may be a part): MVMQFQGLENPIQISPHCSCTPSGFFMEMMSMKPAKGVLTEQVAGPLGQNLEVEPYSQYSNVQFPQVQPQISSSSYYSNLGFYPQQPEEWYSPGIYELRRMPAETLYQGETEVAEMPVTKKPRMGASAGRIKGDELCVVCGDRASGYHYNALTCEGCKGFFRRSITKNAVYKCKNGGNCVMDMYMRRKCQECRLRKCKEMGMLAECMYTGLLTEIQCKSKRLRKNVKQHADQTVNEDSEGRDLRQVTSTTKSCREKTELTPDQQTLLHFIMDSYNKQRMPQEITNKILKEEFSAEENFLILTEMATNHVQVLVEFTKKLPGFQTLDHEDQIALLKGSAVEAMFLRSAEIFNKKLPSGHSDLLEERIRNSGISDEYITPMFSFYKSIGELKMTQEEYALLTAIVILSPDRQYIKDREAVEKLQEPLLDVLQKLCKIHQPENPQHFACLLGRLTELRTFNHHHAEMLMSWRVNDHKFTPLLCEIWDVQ

Regarding `O=C(O)COc1ccc(Cl)cc1Cl`, the result in experiment [1], in experiment [2], in experiment [3], in experiment [4], in [5] and in [6] was inactive. The result in experiment [7], in experiment [8], in [9], in experiment [10], in experiment [11] and in experiment [12] was inactive. Besides, the result in experiment [13], in experiment [14] and in [15] was inactive.
Usually AC50 stands for the concentration giving half of the maximal activity seen. Consider `O=C(O)CCCOc1ccc(Cl)cc1Cl`, for which the result in experiment [1], in experiment [16], in experiment [17], in experiment [3], in experiment [6] and in [8] was inactive. Moreover, the outcome in experiment [9], in experiment [10], in [11], in experiment [12], in experiment [14] and in experiment [15] was inactive. For the same compound, the half-maximal activity concentration (AC50) in experiment [10] is 63.9 µM (active).
In the case of `CCC(C)(NC(=O)c1cc(Cl)c(C)c(Cl)c1)C(=O)CCl` (stereo not given), the compound was classed as inactive in experiment [18], in experiment [2], in experiment [19], in experiment [16], in [17] and in experiment [3]. Further, the compound was classed as inactive in experiment [4], in [5], in [6], in [8], in [9] and in experiment [20]. Also, the compound was classed as inactive in experiment [11] and in [12]. For the same compound, the half-maximal activity concentration (AC50) in experiment [10] was 1.64 µM (active); in [14], 14.4 µM (active); in experiment [15] it was 9.51 µM (active).
In the case of `Cc1[nH]c(=O)n(C(C)(C)C)c(=O)c1Cl`, the compound was classed as inactive in experiment [16], in experiment [17], in experiment [3], in experiment [4], in [6] and in experiment [8]. The result in experiment [9], in [20], in experiment [14] and in experiment [15] was inactive. For the same compound, the AC50 in experiment [10] was 20.1 µM (active); in [11] it was 24.2 µM (active).
For `CNC(=O)Oc1cccc(N=CN(C)C)c1`, the call in [19], in experiment [16], in experiment [17], in [3], in experiment [6] and in [9] was inactive. Besides, the outcome in [12], in experiment [13] and in experiment [14] was inactive. Also, the half-maximal activity concentration (AC50) is 82.3 µM (active) in [8], 50 µM (active) in experiment [10], 25.7 µM (active) in experiment [11] and 29 µM (active) in [15].
Consider `N#CN`, for which the compound was called inactive in experiment [17], in [3], in [4], in experiment [5], in [6] and in experiment [8]. In addition, the outcome in [9], in experiment [20], in experiment [10], in experiment [11], in [14] and in experiment [15] was inactive.
Consider `O=C1c2ccccc2C(=O)N1SC(Cl)(Cl)Cl`, for which the outcome in experiment [17], in experiment [4], in experiment [5], in experiment [6], in experiment [8] and in experiment [9] was inactive. Besides, the result in experiment [20], in [11], in experiment [12], in [13], in experiment [14] and in [15] was inactive. In addition, in experiment [10], the half-maximal activity concentration (AC50) is 14.8 µM (active).
